Measurements: PubChem BioAssay (EPA / NIEHS)
Where “and” joins values, the source holds several entries; their conditions need not be identical. Equal entries are not always repeated. A structure can be active in one record and inactive in another. Calls of active or inactive are those of the source. Rule for the calls: active = hit-call score of the fitted dose curve at least 0.9, where 1 is the maximum; inactive = score below 0.9.

Assays:
[1] = read-out: Pselectin, SELP (gene 6403); assay: BSK_4H_Pselectin: BioMAP Diversity Plus: 4H Assay for Pselectin Biomarker Activity (AID 2283026); conditions: primary human endothelial cells (HUVEC); actives raise or lower the signal
Outline: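 Endothelial primary cells (human umbilical vein) are dosed, incubated 24 h, and assayed for surface P-selectin by ELISA; responses in either direction are fitted relative to the DMSO negative control.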

[2] = BSK_4H_SRB: Viability Assessment in the BioMAP Diversity Plus: 4H Assay (AID 2283027); conditions: primary human endothelial cells (HUVEC);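 note: cells exposed to compound for 24 h before staining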;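 for AC50: curves fitted both ways versus DMSO so AC50 may be loss or gain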
Outline: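 Cytotoxicity readout: sulforhodamine B (0.1%) staining of total protein after 10% TCA fixation, measured at 560 nm in human umbilical vein endothelium at 24 h. DMSO set the baseline; fitting was bidirectional.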

[3] = read-out: Human Leukocyte Antigen - DR isotype (HLADR), HLA-DRA (gene 3122); assay: BSK_BE3C_HLADR: BioMAP Diversity Plus: BE3C Assay for Human Leukocyte Antigen - DR isotype (HLADR) Biomarker Activity (AID 2283032); conditions: primary human bronchial epithelial cells; actives raise or lower the signal
Outline: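 Chemicals are dosed onto BE3C bronchial epithelial cultures of human origin and left 24 h. HLA-DR is then measured by ELISA, and the endpoint is fitted in both directions using DMSO as the activity baseline.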

[4] = read-out: Human Leukocyte Antigen - DR isotype (HLADR), HLA-DRA (gene 3122); assay: BSK_CASM3C_HLADR: BioMAP Diversity Plus: CASM3C Assay for Human Leukocyte Antigen - DR isotype (HLADR) Biomarker Activity (AID 2283043); conditions: primary human coronary artery smooth muscle cells; actives raise or lower the signal;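 note: cell-surface HLA-DR protein level quantified by ELISA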
[5] = read-out: Macrophage colony-stimulating factor (MCSF), CSF1 (gene 1435); assay: BSK_CASM3C_MCSF: BioMAP Diversity Plus: CASM3C Assay for Macrophage colony-stimulating factor (MCSF) Biomarker Activity (AID 2283044); conditions: primary human coronary artery smooth muscle cells; actives raise or lower the signal;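 note: M-CSF protein amount quantified by ELISA after 24 h exposure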
[6] = read-out: Low-density lipoprotein receptor (LDLR), LDLR (gene 3949); assay: BSK_CASM3C_LDLR: BioMAP Diversity Plus: CASM3C Assay for Low-density lipoprotein receptor (LDLR) Biomarker Activity (AID 2283045); conditions: primary human coronary artery smooth muscle cells; actives raise or lower the signal;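 note: LDLR protein level on the cell surface quantified by ELISA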
[7] = read-out: serum amyloid A (SAA), SAA1 (gene 6288); assay: BSK_CASM3C_SAA: BioMAP Diversity Plus: CASM3C Assay for serum amyloid A (SAA) Biomarker Activity (AID 2283049); conditions: primary human coronary artery smooth muscle cells; actives raise or lower the signal;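 note: SAA protein level quantified by ELISA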
[8] = BSK_CASM3C_SRB: Viability Assessment in the BioMAP Diversity Plus: CASM3C Assay (AID 2283050); conditions: primary human coronary artery smooth muscle cells;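 note: total protein by SRB staining as cytotoxicity measure in parallel cultures; cells exposed to compound for 24 h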
[9] = read-out: Vascular cell adhesion molecule 1 (VCAM1), VCAM1 (gene 7412); assay: BSK_CASM3C_VCAM1: BioMAP Diversity Plus: CASM3C Assay for Vascular cell adhesion molecule 1 (VCAM1) Biomarker Activity (AID 2283055); conditions: primary human coronary artery smooth muscle cells; actives raise or lower the signal;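 note: VCAM-1 protein level quantified by ELISA on the cells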
[10] = read-out: Collagen III, COL3A1 (gene 1281); assay: BSK_hDFCGF_CollagenIII: BioMAP Diversity Plus: hDFCGF Assay for Collagen III Biomarker Activity (AID 2283056); conditions: primary human foreskin fibroblasts; actives raise or lower the signal
Outline: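 ELISA read-out of collagen III from human skin fibroblast cultures sampled 24 h post-dosing. Values were derived by bidirectional fitting relative to the DMSO vehicle control.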

[11] = read-out: Macrophage colony-stimulating factor (MCSF), CSF1 (gene 1435); assay: BSK_hDFCGF_MCSF: BioMAP Diversity Plus: hDFCGF Assay for Macrophage colony-stimulating factor (MCSF) Biomarker Activity (AID 2283060); conditions: primary human foreskin fibroblasts; actives raise or lower the signal
Outline: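 Primary human foreskin fibroblasts dosed with chemical; 24 h later, M-CSF quantified by ELISA; curves fitted in both directions vs DMSO negative control.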

[12] = read-out: Interleukin-1 alpha (IL1a), IL1A (gene 3552); assay: BSK_KF3CT_IL1a: BioMAP Diversity Plus: KF3CT Assay for Interleukin-1 alpha (IL1a) Biomarker Activity (AID 2283070); conditions: primary human keratinocytes with fibroblasts; actives raise or lower the signal
Outline: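 Readout is IL-1a level by ELISA, compared bidirectionally with DMSO as baseline. Cells: human keratinocytes co-cultured with foreskin fibroblasts, harvested 24 h post-dose.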

[13] = read-out: TIMP metallopeptidase inhibitor 2 (TIMP2), TIMP2 (gene 7077); assay: BSK_KF3CT_TIMP2: BioMAP Diversity Plus: KF3CT Assay for TIMP metallopeptidase inhibitor 2 (TIMP2) Biomarker Activity (AID 2283071); conditions: primary human keratinocytes with fibroblasts; actives raise or lower the signal
Outline: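 Chemicals were dosed onto human skin primary co-cultures of keratinocytes and foreskin fibroblasts, and TIMP-2 was measured by ELISA after 24 hours. Activity in either direction was fitted relative to DMSO.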

[14] = read-out: Interleukin-8 (IL8), CXCL8 (gene 3576); assay: BSK_LPS_IL8: BioMAP Diversity Plus: LPS Assay for Interleukin-8 (IL8) Biomarker Activity (AID 2283078); conditions: primary human HUVEC with PBMC; actives raise or lower the signal
Outline: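 Readout is IL-8 by ELISA, taken 24 h after compounds were added to LPS-stimulated endothelial/PBMC co-cultures. Both increases and decreases relative to DMSO control were scored through bidirectional fitting.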

[15] = read-out: Monocyte Chemoattractant Protein-1 (MCP1), CCL2 (gene 6347); assay: BSK_LPS_MCP1: BioMAP Diversity Plus: LPS Assay for Monocyte Chemoattractant Protein-1 (MCP1) Biomarker Activity (AID 2283081); conditions: primary human HUVEC with PBMC; actives raise or lower the signal;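 for AC50: secreted MCP-1 protein quantified by ELISA in culture supernatant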
Outline: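 Human endothelial–PBMC co-cultures were dosed with chemical, then LPS-driven MCP-1 levels were quantified by ELISA at 24 h. Activity in either direction was fitted versus DMSO negative control.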

[16] = read-out: Tumor necrosis factor (Homo sapiens) (UniProt P01375); assay: BSK_LPS_TNFa: BioMAP Diversity Plus: LPS Assay for Tumour Necrosis Factor alpha (TNFa) Biomarker Activity (AID 2283085); conditions: primary human HUVEC with PBMC; actives raise or lower the signal;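 for AC50: TNFa protein level quantified by ELISA in the co-culture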
Outline: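 Cells (umbilical vein endothelium plus peripheral blood mononuclear cells) were dosed with chemical, incubated 24 h, then TNFa was quantified by ELISA; values derive from bidirectional fitting with DMSO as baseline.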

[17] = read-out: CD38, CD38 (gene 952); assay: BSK_SAg_CD38: BioMAP Diversity Plus: SAg Assay for CD38 Biomarker Activity (AID 2283087); conditions: primary human HUVEC with PBMC; actives raise or lower the signal
Outline: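 CD38 quantified by ELISA (fluorescence) in a superantigen-activated endothelial cell–PBMC co-culture at 24 h post-dose. Activity fitted in both directions relative to DMSO; parallel SRB and Alamar Blue cytotoxicity read-outs.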

[18] = read-out: CD69, CD69 (gene 969); assay: BSK_SAg_CD69: BioMAP Diversity Plus: SAg Assay for CD69 Biomarker Activity (AID 2283089); conditions: primary human HUVEC with PBMC; actives raise or lower the signal;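 for AC50: cell surface CD69 protein quantified by ELISA with fluorescence detection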
Outline: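 HUVEC co-cultured with PBMC were dosed with chemical, and CD69 was measured by ELISA with fluorescence read-out 24 h later. Bidirectional curve fitting used DMSO as negative control and activity baseline.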

[19] = read-out: Monocyte Chemoattractant Protein-1 (MCP1), CCL2 (gene 6347); assay: BSK_SAg_MCP1: BioMAP Diversity Plus: SAg Assay for Monocyte Chemoattractant Protein-1 (MCP1) Biomarker Activity (AID 2283090); conditions: primary human HUVEC with PBMC; actives raise or lower the signal
Outline: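 Values derive from bidirectional fitting of ELISA-measured MCP1 against DMSO controls. Readings were taken 24 h after dosing human vascular endothelial cells co-cultured with peripheral blood mononuclear cells under superantigen stimulation.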

[20] = read-out: E-selectin (Homo sapiens) (UniProt P16581); assay: BSK_SAg_Eselectin: BioMAP Diversity Plus: SAg Assay for Eselectin Biomarker Activity (AID 2283091); conditions: primary human HUVEC with PBMC; actives raise or lower the signal
Outline: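 Co-culture: HUVEC + PBMC. Dose compound; 24 h. ELISA for E-selectin. Bidirectional fit vs DMSO.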

Measured: AC50

E-selectin (Homo sapiens), sequence (P16581 whole entry, looked up): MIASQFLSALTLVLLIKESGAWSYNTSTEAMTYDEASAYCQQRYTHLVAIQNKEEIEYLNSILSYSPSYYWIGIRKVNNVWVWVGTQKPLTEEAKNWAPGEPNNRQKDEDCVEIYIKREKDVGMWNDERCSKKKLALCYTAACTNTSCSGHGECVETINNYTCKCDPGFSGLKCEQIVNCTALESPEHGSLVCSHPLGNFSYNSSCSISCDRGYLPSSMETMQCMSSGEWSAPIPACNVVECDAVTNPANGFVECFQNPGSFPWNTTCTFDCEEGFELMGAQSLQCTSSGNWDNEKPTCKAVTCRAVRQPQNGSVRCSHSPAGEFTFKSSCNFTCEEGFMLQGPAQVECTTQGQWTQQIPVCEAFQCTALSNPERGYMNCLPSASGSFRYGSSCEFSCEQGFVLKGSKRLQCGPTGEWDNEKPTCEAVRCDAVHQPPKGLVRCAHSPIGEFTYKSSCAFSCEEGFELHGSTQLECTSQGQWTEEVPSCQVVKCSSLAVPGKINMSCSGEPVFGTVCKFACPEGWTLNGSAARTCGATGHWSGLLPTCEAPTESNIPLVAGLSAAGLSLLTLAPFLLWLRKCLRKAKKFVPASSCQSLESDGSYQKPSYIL
Tumor necrosis factor (Homo sapiens), sequence (P01375 whole entry, looked up): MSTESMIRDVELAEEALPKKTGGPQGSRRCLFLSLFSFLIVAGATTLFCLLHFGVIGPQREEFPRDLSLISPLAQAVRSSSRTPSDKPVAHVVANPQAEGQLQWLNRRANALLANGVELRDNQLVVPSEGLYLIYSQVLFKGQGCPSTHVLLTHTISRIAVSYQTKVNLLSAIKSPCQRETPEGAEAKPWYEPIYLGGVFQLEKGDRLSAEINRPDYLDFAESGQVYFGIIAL

O=[N+]([O-])O
inactive: all assays above

O=C(O)CCCc1ccc(N(CCCl)CCCl)cc1
active: [1] 13.6 µM and 20 µM | [2] 20 µM | [3] 22 µM and 29.6 µM | [4] 15.9 µM and 20 µM | [5] 17 µM and 15.7 µM | [6] 20 µM | [7] 20 µM | [8] 24.8 µM and 20 µM | [9] 17 µM and 20 µM | [10] 20 µM | [11] 16.6 µM | [12] 12.3 µM | [13] 30.6 µM and 32.6 µM | [14] 25.4 µM | [15] 20 µM | [16] 26.5 µM | [17] 26.6 µM and 12.3 µM | [18] 23.7 µM and 20 µM | [19] 20 µM and 27.2 µM | [20] 31 µM and 20 µM
inactive: [6] | [7] | [10] | [11] | [12] | [14] | [16]

O=C(CCl)c1ccccc1
active: [1] 3.29 µM | [2] 14.3 µM | [3] 30.4 µM | [4] 6.84 µM | [5] 12.9 µM | [6] 33 µM | [7] 14.6 µM | [8] 12.2 µM | [9] 7.45 µM | [10] 4.85 µM | [11] 5.84 µM | [12] 28.4 µM | [13] 36.4 µM | [14] 7.85 µM | [15] 6.34 µM | [16] 4.58 µM | [17] 4.55 µM | [18] 6.19 µM | [19] 6.73 µM | [20] 3.31 µM

CC(C)COP(=O)(OCC(C)C)OCC(C)C
inactive: all assays above

CC(C)(C)C(O)C(Oc1ccc(-c2ccccc2)cc1)n1cncn1 (centres undefined)
active: [1] 29.7 µM | [2] 31.6 µM | [4] 31.3 µM | [5] 20 µM | [6] 20 µM | [7] 20 µM | [8] 30.5 µM | [9] 30.9 µM | [10] 24.9 µM | [12] 33 µM | [13] 20 µM
inactive: [3] | [11] | [14] | [15] | [16] | [17] | [18] | [19] | [20]

CCCOC(=O)c1ccccc1C(=O)OCCC
active: [3] 0.274 µM | [16] 20 µM | [19] 20 µM
inactive: all other assays above

CC(C)(C)C(=O)CCl
active: [3] 20 µM | [4] 4.45 µM | [5] 0.65 µM | [9] 11.7 µM | [17] 27 µM | [18] 8.75 µM | [20] 20 µM
not listed: [14]
inactive: all other assays above

C=CC(=O)OCC(CC)CCCC (centres undefined)
active: [8] 31.7 µM | [9] 20 µM | [10] 20 µM | [11] 20 µM | [12] 6.47 µM | [15] 0.016 µM
inactive: all other assays above

O=C1C=CC(=O)C=C1
inactive: [1] | [2] | [3] | [5] | [6] | [7] | [8] | [14] | [15] | [19]
active: [1] 14.1 µM | [2] 28.7 µM | [3] 27 µM | [4] 10.9 µM and 20 µM | [5] 12.1 µM | [8] 4.88 µM | [9] 9.42 µM and 24.7 µM | [10] 20 µM | [11] 16 µM and 13.5 µM | [12] 30.3 µM and 26.4 µM | [13] 28.7 µM and 12.4 µM | [14] 23.6 µM | [15] 32.6 µM | [16] 31.7 µM and 18.7 µM | [17] 30.4 µM and 25.7 µM | [18] 20 µM and 22.9 µM | [19] 31.4 µM | [20] 30.7 µM and 25.2 µM

O=P1(NCCCl)OCCCN1CCCl (centres undefined)
inactive: all assays above
